Results filed as inconclusive are left out. A call without a number means that no potency is given here. Active and inactive are the calls of the source. Unless noted, calls follow the shape of the full dose curve.
Experiments:
[1] = qHTS profiling of the MIPE4 collection as inhibitors of Plasmodium falciparum (3D7) proliferation (AID 743344; call rule not given here); settings: P. falciparum 3D7 in erythrocytes, SYBR Green DNA fluorescence, 72 h; at 28.5 µM unless noted
Method in brief: (§1)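 Erythrocytes infected with P. falciparum (0.3% parasitemia, 2.5% hematocrit) incubated with compounds 72 h at 37 C, 5% CO2. Lysis with saponin/Triton buffer containing SYBR Green I, overnight at room temperature in the dark; DNA fluorescence (485/535 nm) normalised to 0.29 uM artemisinin and DMSO.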

[2] = qHTS profiling of the MIPE4 collection as inhibitors of Plasmodium falciparum (DD2) proliferation (Rep 2) (AID 743346; call rule not given here); settings: P. falciparum Dd2 in erythrocytes, SYBR Green DNA, 72 h; at 28.5 µM unless noted
Method in brief: as §1

[3] = qHTS for Inhibitors of the Functional Ribonucleoprotein Complex (vRNP) of Lassa (LASV) Arenavirus: LASV Primary Screen - GLuc reporter signal (AID 1347082; calls by dose curve; tested in HEK293 reporter line; also: nearly all actives have a fitted effect of over 60% in size; also: potency is read from the fitted curve at half-maximal effect)
[4] = qHTS for Inhibitors of the Functional Ribonucleoprotein Complex (vRNP) of Lassa (LASV) Arenavirus: Viability assay - alamar blue signal for LASV Primary Screen (AID 1347083; calls by dose curve; tested in HEK293 reporter line; also: nearly all actives have a fitted effect of over 80% in size; also: potency is read from the fitted curve at half-maximal effect)
[5] = qHTS for Inhibitors of the Functional Ribonucleoprotein Complex (vRNP) of Lymphocytic Choriomeningitis Arenaviruses (LCMV): Viability assay - alamar blue signal for LCMV Primary Screen (AID 1347085; calls by dose curve; tested in HEK293 reporter line; also: nearly all actives have a fitted effect of over 80% in size; also: potency is read from the fitted curve at half-maximal effect)
[6] = target: Nucleoprotein (Lymphocytic choriomeningitis virus (strain Armstrong)) (UniProt P09992); assay: qHTS for Inhibitors of the Functional Ribonucleoprotein Complex (vRNP) of Lymphocytic Choriomeningitis Arenaviruses (LCMV): LCMV Primary Screen - GLuc reporter signal (AID 1347086); also: nearly all actives have a fitted effect of over 70% in size; also: potency is read from the fitted curve at half-maximal effect
[7] = Confirmatory qHTS to identify inhibitors of SARS-CoV-2 cell entry (AID 1645844); also: nearly all actives have a fitted effect of over 45% in size; also: potency is read from the fitted curve at half-maximal effect
Method in brief: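 HEK293-ACE2 cells were pretreated 1 h with compound, then infected with MLV-based pseudoparticles bearing C-terminally truncated Wuhan-Hu-1 spike for 48 h at 37C; luciferase luminescence normalized to spike PP and bald PP wells.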

[8] = Cytotoxicity counterscreen for inhibitors of SARS-CoV-2 cell entry (AID 1645845); also: nearly all actives have a fitted effect of over 50% in size
Method in brief: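 HEK293-ACE2 cells (Expi293F stably expressing human ACE2) seeded overnight, then compound for 1 h plus 48 h at 37C. Viability as ATP content by luminescence; normalized to wells with cells and media-only wells.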

[9] = Primary qHTS to identify inhibitors of SARS-CoV-2 cell entry (AID 1645846); settings: activity change, negative = inhibition: at 57.1 µM (top of the series) unless noted; also: nearly all actives have a fitted effect of over 45% in size
Method in brief: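 Entry measured by luciferase signal 48 h after adding SARS-CoV-2-S pseudotyped MLV particles to HEK293-ACE2 cells preincubated 1 h with compounds. Normalisation: bald particles and spike particles.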

[10] = VSVG counterscreen qHTS to identify inhibitors of SARS-CoV-2 cell entry (AID 1645847); also: nearly all actives have a fitted effect of over 65% in size; also: potency is read from the fitted curve at half-maximal effect
Method in brief: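 Luminescence read after 48 h infection at 37 C with VSV-G-pseudotyped MLV particles, following 1 h compound exposure of Expi293F cells stably expressing human ACE2; scaled between bald particle and VSV-G particle wells.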

[11] = target: Cytochrome P450 3A4 (Homo sapiens) (UniProt P08684); assay: qHTS Assay for Inhibitors and Substrates of Cytochrome P450 3A4 (AID 884; active = well fitted curve in the direction sought with a large enough effect; an effect the other way counts as inactive or inconclusive; also: nearly all actives have a fitted effect of over 50% in size)
Method in brief: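 20 nM human CYP3A4 with 25 uM Luciferin-PPXE (at KM) in 200 mM KPO4, preincubated 10 min with compound; NADPH regeneration started a 60 min RT reaction. Luciferin detected by luminescence, normalized to 57 uM ketoconazole as full inhibition.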

[12] = Confirmation and Secondary Assay for Modulators of Hemoglobin Beta Chain Splicing at IVS2 654 locus (AID 910; active = well fitted curve in the direction sought with a large enough effect; an effect the other way counts as inactive or inconclusive;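 also: HeLa cells stably carrying EGFP split by mutant beta-globin IVS2-654 intron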)
Method in brief: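 HeLa cells stably expressing EGFP interrupted by β-globin IVS2-654 intron, seeded overnight in Opti-MEM/2% FCS, then treated 2 days at 37 °C. Restored splicing read as total peak GFP intensity per well by laser scanning cytometry (488 nm excitation, 500–520 nm emission); 500 nM antisense PNA as control.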

[13] = Confirmation and Secondary Assay for Modulators of Hemoglobin Beta Chain Splicing at IVS2 705 locus (AID 930; active = well fitted curve in the direction sought with a large enough effect; an effect the other way counts as inactive or inconclusive;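 also: HeLa cells stably expressing the EGFP-705 splicing reporter; GFP fluorescence per well restored by corrected splicing of the IVS2-705 intron in EGFP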)
Method in brief: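 HeLa EGFP-705 reporter; 500 cells/well, o/n 37C 5% CO2; cpd 2 d; 488 ex/500-520 em laser scan; total peak GFP intensity/well. Ref: 500 nM […] antisense PNA.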

[14] = qHTS Assay for Lipid Storage Modulators (AID 1519); settings: Drosophila S3 cells, BODIPY lipid droplet/cell ratio, laser cytometry, cells loaded with oleic acid; for activity change, negative = inhibition: at 57.5 µM (top of the series)
Method in brief: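 Cells seeded at 5,000 per well were treated with compounds over a concentration series and loaded with oleic acid (400 uM, as added). Lipid droplet fluorescence (488 nm excitation, 500-530 nm channel) was read by laser-scanning cytometry and normalized to 20 uM Triacsin C.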

[15] = target: Ubiquitin carboxyl-terminal hydrolase 1 (Homo sapiens) (UniProt O94782); assay: Inhibitors of USP1/UAF1: Pilot qHTS (AID 504865; active = well fitted curve in the direction sought with a large enough effect; an effect the other way counts as inactive or inconclusive;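 also: rhodamine fluorescence freed from ubiquitin-rhodamine substrate followed over time; top concentration of the series differs between compounds; nearly all actives have a fitted effect of over 35% in size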)
Method in brief: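 Deubiquitinase activity followed as kinetic rhodamine fluorescence release from 150 nM Ub-Rho. 1 nM USP1/UAF1 with compound, after 15 min room-temperature preincubation, in HEPES pH 7.8 buffer containing TCEP, EDTA, BSA and Tween-20.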

[16] = measured here: cell count channel max response
[17] = measured here: lipid channel max response

Nucleoprotein (Lymphocytic choriomeningitis virus (strain Armstrong)), sequence (P09992 whole entry, looked up): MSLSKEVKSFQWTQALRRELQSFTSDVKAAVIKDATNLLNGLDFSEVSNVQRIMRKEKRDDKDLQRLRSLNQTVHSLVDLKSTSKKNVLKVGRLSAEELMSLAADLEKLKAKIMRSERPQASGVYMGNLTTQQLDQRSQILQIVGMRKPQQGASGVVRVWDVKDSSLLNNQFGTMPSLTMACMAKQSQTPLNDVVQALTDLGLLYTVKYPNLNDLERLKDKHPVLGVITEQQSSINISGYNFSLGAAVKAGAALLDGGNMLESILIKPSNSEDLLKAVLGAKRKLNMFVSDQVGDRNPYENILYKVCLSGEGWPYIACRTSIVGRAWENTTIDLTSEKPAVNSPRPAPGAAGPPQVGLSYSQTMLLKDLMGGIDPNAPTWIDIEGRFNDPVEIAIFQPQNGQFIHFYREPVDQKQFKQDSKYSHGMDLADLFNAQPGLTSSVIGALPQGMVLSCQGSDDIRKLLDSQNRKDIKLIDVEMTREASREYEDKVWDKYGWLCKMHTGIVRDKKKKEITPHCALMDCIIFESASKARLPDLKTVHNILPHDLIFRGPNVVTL
Cytochrome P450 3A4 (Homo sapiens), sequence (P08684 whole entry, looked up): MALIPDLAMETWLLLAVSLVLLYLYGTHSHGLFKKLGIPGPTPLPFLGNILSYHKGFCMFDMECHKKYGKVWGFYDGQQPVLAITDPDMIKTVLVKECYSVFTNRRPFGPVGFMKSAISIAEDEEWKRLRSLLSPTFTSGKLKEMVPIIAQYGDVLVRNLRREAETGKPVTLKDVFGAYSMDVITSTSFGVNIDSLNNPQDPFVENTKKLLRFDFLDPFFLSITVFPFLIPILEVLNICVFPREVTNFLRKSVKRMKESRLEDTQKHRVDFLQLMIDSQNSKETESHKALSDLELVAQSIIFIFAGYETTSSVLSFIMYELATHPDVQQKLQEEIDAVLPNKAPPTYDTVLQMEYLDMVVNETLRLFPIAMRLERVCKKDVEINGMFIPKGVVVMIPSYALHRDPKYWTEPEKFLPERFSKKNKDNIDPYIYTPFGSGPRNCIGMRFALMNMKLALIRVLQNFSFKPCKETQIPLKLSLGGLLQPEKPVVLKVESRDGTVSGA
Ubiquitin carboxyl-terminal hydrolase 1 (Homo sapiens), sequence (O94782 whole entry, looked up): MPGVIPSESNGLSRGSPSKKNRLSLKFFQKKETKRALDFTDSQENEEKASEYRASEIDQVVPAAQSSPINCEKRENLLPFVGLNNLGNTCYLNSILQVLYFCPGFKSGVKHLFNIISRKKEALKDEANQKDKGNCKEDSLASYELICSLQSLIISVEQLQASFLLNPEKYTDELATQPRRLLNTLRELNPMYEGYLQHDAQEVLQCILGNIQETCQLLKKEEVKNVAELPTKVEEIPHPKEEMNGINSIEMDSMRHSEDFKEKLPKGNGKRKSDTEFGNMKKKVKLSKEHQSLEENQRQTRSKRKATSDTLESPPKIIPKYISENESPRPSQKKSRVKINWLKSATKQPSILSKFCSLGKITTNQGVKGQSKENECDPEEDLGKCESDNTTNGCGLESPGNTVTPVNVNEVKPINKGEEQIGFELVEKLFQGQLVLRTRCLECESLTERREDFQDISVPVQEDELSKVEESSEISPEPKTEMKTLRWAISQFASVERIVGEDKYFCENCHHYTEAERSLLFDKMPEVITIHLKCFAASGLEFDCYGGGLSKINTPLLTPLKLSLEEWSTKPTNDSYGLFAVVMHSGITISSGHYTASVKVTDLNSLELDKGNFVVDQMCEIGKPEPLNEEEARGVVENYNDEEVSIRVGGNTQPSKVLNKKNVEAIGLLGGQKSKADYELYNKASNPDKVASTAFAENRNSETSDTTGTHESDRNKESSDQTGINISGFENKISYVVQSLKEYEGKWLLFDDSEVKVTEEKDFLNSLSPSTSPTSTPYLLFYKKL

Q: With `C[N+](C)([O-])CCNc1ccc(NCC[N+](C)(C)[O-])c2c1C(=O)c1c(O)ccc(O)c1C2=O` as the molecule, how does the parasite growth, % of DMSO control [1] read?
A: 49%

Q: What about the parasite growth, % of control (lower = inhibition) [2] of the same molecule?
A: 41.1%

Q: And the Potency [3]?
A: inactive

Q: What about the Potency [4] of the same molecule?
A: inactive

Q: And the Potency [5]?
A: inactive

Q: What about the Potency [6] of the same molecule?
A: inactive

Q: And the Potency [7]?
A: 19.2 µM (active)

Q: And the Potency [8]?
A: inactive

Q: What about the activity change, negative = inhibition [9] of the same molecule?
A: -13.5%

Q: And the Potency [10]?
A: 10.8 µM (active)

Q: With `CNC(=O)c1nn(C)c2c1C(C)(C)Cc1cnc(Nc3ccc(N4CCN(C)CC4)cc3)nc1-2` as the molecule, how does the Potency [3] read?
A: 3.43 µM (active)

Q: What about the Potency [4] of the same molecule?
A: 1.09 µM (active)

Q: And the Potency [5]?
A: 3.85 µM (active)

Q: And the Potency [6]?
A: 3.06 µM (active)

Q: And the Potency [7]?
A: 3.04 µM (active)

Q: And the Potency [10]?
A: 4.82 µM (active)

Q: For `Nc1nccc(-c2ccc3noc(-c4ccc(Cl)cc4)c3c2)n1`, which Potency [3] is on record?
A: 2.43 µM (active)

Q: What about the Potency [4] of the same molecule?
A: 7.69 µM (active)

Q: What about the Potency [5] of the same molecule?
A: 6.85 µM (active)

Q: And the Potency [6]?
A: 4.85 µM (active)

Q: And the Potency [8]?
A: inactive

Q: For `CC(C)(C)OC(=O)N[C@H]1CCCCCC=C[C@@H]2C[C@@]2(C(=O)NS(=O)(=O)C2CC2)NC(=O)[C@@H]2C[C@@H](OC(=O)N3Cc4cccc(F)c4C3)CN2C1=O`, which Potency [3] is on record?
A: inactive

Q: What about the Potency [4] of the same molecule?
A: inactive

Q: And the Potency [5]?
A: inactive

Q: What about the Potency [6] of the same molecule?
A: inactive

Q: And the Potency [8]?
A: inactive

Q: What does the source list for `O=C(O)CF`?
A: Potency [11]: inactive; Potency [12]: inactive; outcome [13]: inactive; activity change, negative = inhibition [14]: 3.91% (inactive); max response [14, 16]: 8.93%; max response [14, 17]: 13%; Potency [3]: inactive; Potency [4]: inactive; Potency [5]: inactive; Potency [6]: inactive

Q: Which results are given for `C[C@@]12CCC(OS(=O)(=O)O)C[C@@H]1CCC1C2CC[C@]2(C)C(=O)CCC12` (stereo not given in full)?
A: Potency [11]: inactive; Potency [12]: inactive; outcome [13]: inactive; activity change, negative = inhibition [14]: 7.66% (inactive); max response [14, 16]: 17.5%; max response [14, 17]: 28%; Potency [15]: inactive; Potency [3]: inactive; Potency [4]: inactive; Potency [5]: inactive; Potency [6]: inactive

Q: Which results are given for `O=C(NCCCCN1CCOCC1)c1cc2ccccc2o1`?
A: Potency [3]: inactive; Potency [4]: inactive; Potency [5]: inactive; Potency [6]: inactive; Potency [7]: inactive; Potency [8]: inactive; Potency [9]: inactive; Potency [10]: inactive
